Test results: PubChem BioAssay (NCATS)
Records with an inconclusive call do not appear. Activity calls are given as the source filed them. The call rests on the fitted dose curve; in most records, active means well fitted inhibition curve with a large enough effect; inconclusive means small, poorly fitted or top-dose-only effect; inactive means flat fitted curve, though single readings scatter.

Assays:
Assay in all cases: qHTS profiling for inhibitors of Plasmodium falciparum proliferation (AID 504749); further: nearly all actives have a fitted effect of over 60% in size
Settings in all cases: P. falciparum in erythrocytes, SYBR Green DNA, 72 h; series mostly up to 28.7 µM
[1] = tested on: 3D7
Outline: (§1)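 Quantitative HTS: compounds pinned into medium, infected erythrocytes added (0.3% parasitemia, 2.5% hematocrit), 72 h culture at 37 C under 5% CO2. Saponin/Triton lysis with SYBR Green I, overnight RT, then fluorescence read.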

[2] = tested on: C2A
Outline: as §1

[3] = tested on: CP191
Outline: as §1

[4] = tested on: CP192
Outline: as §1

[5] = tested on: CP201
Outline: as §1

[6] = tested on: CP211
Outline: as §1

[7] = tested on: CP215
Outline: as §1

[8] = tested on: CP237
Outline: as §1

[9] = tested on: CP262
Outline: as §1

[10] = tested on: CP266
Outline: as §1

[11] = tested on: CP268
Outline: as §1

[12] = tested on: CP269
Outline: as §1

[13] = tested on: CP286
Outline: as §1

[14] = tested on: DIV30
Outline: as §1

[15] = tested on: Dd2
Outline: as §1

[16] = tested on: ECU
Outline: as §1

[17] = tested on: FAB9
Outline: as §1

[18] = tested on: GB4
Outline: as §1

[19] = tested on: HB3
Outline: as §1

[20] = tested on: PAD
Outline: as §1

Measured: Potency

C[C@H](N)Cc1ccccc1
inactive: all assays above

COc1ccc2c3c1O[C@H]1[C@@H](O)C=C[C@H]4C(C2)NCCC341 (stereo not given in full)
inactive: all assays above
